A selection: hits, their analogues and other compounds. The true share with any hit is near 3.4%.
FBW7 activator: human FBW7 E3 ligase activation, primary screen. Q969H0. AlphaScreen FBW7–phospho-cyclin E peptide binding, activator screen. normalized activity (activation), % at 26.1 µM. hit rate 0.13% among 650,000. AID 1259310; in the data active = normalized activity above about 1.9%;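 note: purified mutant Fbw7 with reduced substrate affinity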
TEAD-YAP inh: TEAD-YAP interaction inhibition | HEK-TIYL cells, TEAD-Gal4/YAP UAS-luciferase luminescence | inhibition, % at 9.12 µM | hit rate 1.4% among 640,000 | AID 1259422; in the data active = inhibition above about 32%;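 note: 0% = median of test compound wells and 100% = reference inhibitor wells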
MITF inh: blocks human microphthalmia-associated transcription factor. O75030. AlphaScreen MITF homodimerization, bead proximity signal. inhibition, % at 2.6 µM. hit rate 0.91% among 650,000. AID 1259374; in the data active = inhibition above about 50%;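 note: 0% = vehicle wells with protein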
GPR151 activ: activators of human GPR151. activation, % at 11.2 µM. AID 1508602. Q8TDV0. PathHunter beta-arrestin GPR151 cells, luminescence. hit rate 1% among 650,000; in the data active = activation above about 4.9%;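 note: 0% = median of compound wells and 100% = cells with positive control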
GPR151 confirm: human GPR151 activation, confirmation screen. GPR151 PathHunter beta-arrestin cells, luminescence, 90 min; % of EA-reagent control over plate median. activation, % at 11.2 µM. 6,700 tested, under 10 active. AID 1508609. shares compounds with GPR151 activ;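 active = mean percent activation across replicates above the confirmation screen cutoff of 4.91%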
GPR119 ag: GPR119 activation, counter-screen for GPR151 activators; GPR119 PathHunter beta-arrestin cells, luminescence, 90 min; 0 = compound-well median, 100 = enzyme-acceptor control; activation, % at 11.2 µM; hit rate 0.3% among 6,700; shares compounds with GPR151 activ;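 active = mean percent activation in the counterscreen above 29.09%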;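 note: counterscreen on off-target GPR119 to flag nonselective hits from the GPR151 activator screen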
Target sequence (Q8TDV5 whole entry, looked up): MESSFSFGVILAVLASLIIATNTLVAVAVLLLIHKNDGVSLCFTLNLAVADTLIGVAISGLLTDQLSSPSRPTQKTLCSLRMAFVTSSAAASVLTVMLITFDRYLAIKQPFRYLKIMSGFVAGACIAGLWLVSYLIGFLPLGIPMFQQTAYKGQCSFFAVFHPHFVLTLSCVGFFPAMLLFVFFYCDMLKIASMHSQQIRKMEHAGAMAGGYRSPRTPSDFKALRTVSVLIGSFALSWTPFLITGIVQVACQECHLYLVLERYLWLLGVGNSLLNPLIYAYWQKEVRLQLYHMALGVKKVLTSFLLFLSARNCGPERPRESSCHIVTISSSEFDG
Starred values were filed as active, the others as inactive; x = not tested or not shown; ! = not confirmed by another sample.

SMILES	FBW7 activator	TEAD-YAP inh	MITF inh	GPR151 activ	GPR151 confirm	GPR119 ag
COc1c(Cl)cc(Cl)cc1C(=O)Nc1ccc(-c2nn3c(C)nnc3s2)cc1	0.6	2.0	2.3	5.0*	0.4	3.6
C[C@H]1C[C@@H]2[C@H]([C@@H](O)C[C@@]3(C)[C@H]2CC[C@]3(O)C(=O)CO)[C@@]2(C)C=CC(=O)C=C12	0.1	x	3.3	6.9*!	-0.3	0.1
COc1ccccc1-c1nnc(NC(=O)CSC2=NCCS2)s1	0.0	-7.2	4.1	5.6*	0.9	4.8
CCC(=O)Nc1sc2c(c1C(=O)Nc1ccccc1C(=O)OC)CCC(C(C)(C)C)C2 (configuration not stated)	-0.1	-1.0	1.4	5.2*	-0.9	-12.4
COc1ccc([N+](=O)[O-])cc1/C=N/N(CCO)C1=NS(=O)(=O)c2ccccc21	0.0	-3.2	14.5	2.1	x	x
O=[N+]([O-])c1ccccc1S(=O)(=O)N1CCN(Cc2ccsc2)CC1	-0.2	4.7	39.8	0.1	x	x
O=C(c1ccc2nc(-c3cccs3)c(-c3cccs3)nc2c1)N1CCOCC1	0.3	3.2	-7.0	-0.8	x	x
CCOC(=O)c1ccccc1NC(=O)C1Cc2ccccc2CN1S(C)(=O)=O (configuration not stated)	-0.2	-10.5	-3.4	-0.8	x	x
COc1ccccc1/C=C/CN1CCNC(=O)C1CC(=O)NC1CCOCC1 (configuration not stated)	-0.2	6.8	-6.4	4.9*	-0.7	-11.1
CC(=O)c1c(C)[nH]c(C(=O)COc2cc(C)cc(C)c2)c1C	0.0	6.9	7.5	5.6*	1.3	1.8
CCCCN(CCCC)S(=O)(=O)c1ccc2c(c1)CCN2C(=O)CCC(=O)O	0.1	-1.3	14.9	0.8	x	x
CCSc1sc(CC)cc1C1C(C#N)=C(N)N(N(C)C)C2=C1C(=O)CC(C)(C)C2 (configuration not stated)	0.4	-4.0	6.7	5.5*	0.6	-0.4
Cc1c(C(=O)NCC2CCCO2)oc2ccc3c(c12)C=CC(C)(C)O3 (configuration not stated)	0.1	-72.9	10.8	10.1*	-0.8	-1.8
Cc1nnc(NC(=O)c2ccc3c(c2)C(=O)N(CC2CCCO2)C3=O)s1 (configuration not stated)	0.1	1.2	16.7	6.9*	-0.2	9.1
COc1ccc(C23CC4CC(CC(C4)C2)C3)cc1[N+](=O)[O-]	0.4	-1.1	0.1	0.1	x	x
COc1ccc(C(=O)/C=C/Nc2cccc([N+](=O)[O-])c2)cc1OC	-0.1	-36.5	-1.0	8.7*!	0.4	-8.7
CC1CCN(Cc2nnnn2CCCC(=O)NCCCc2cccnc2)CC1	0.1	6.9	1.7	-0.8	x	x
CCC1CCc2c(sc(NC(=O)c3ccc(C)cc3)c2C(N)=O)C1 (configuration not stated)	0.0	-5.0	0.9	2.3	x	x
CCC(C)NC(=O)c1cc(=O)[nH]c2ccc(Br)cc12 (configuration not stated)	0.2	7.7	3.0	8.8*	2.7	32.5*
O=c1[nH]c2sc3c(c2c(=O)n1-c1ccccc1)CCCC3	0.1	6.5	2.7	-0.1	x	x
CC(Oc1cccc(Cl)c1)C(=O)Nc1c[nH]c(=O)[nH]c1=O (configuration not stated)	0.1	0.6	-5.8	1.2	x	x
O=C(OC1CCCCC1=O)c1ccc(S(=O)(=O)NCc2ccco2)cc1 (configuration not stated)	0.0	-0.2	14.5	0.5	x	x
COc1cccc(C(=O)OCc2cccc([N+](=O)[O-])c2)c1	0.5	-8.2	10.1	6.9*	1.3	-2.2
COc1cc(NC(=O)C2CCN(c3ccc(Nc4cc(OC)c(OC)c(OC)c4)nn3)CC2)cc(OC)c1OC	-0.2	-6.7	7.3	7.8*	-0.7	-4.4
CCC(=O)Nc1cccc2ncccc12	0.2	14.0	-1.7	1.7	x	x
SMILES	FBW7 activator	TEAD-YAP inh	MITF inh	GPR151 activ	GPR151 confirm	GPR119 ag
COc1ccc(S(=O)(=O)N2CCN(CC(=O)c3ccco3)CC2)cc1OC	0.2	2.2	7.2	12.2*	0.1	-0.4
O=C(NCc1ccc(Cl)cc1)C1CCC(Cn2c(=S)[nH]c3ccsc3c2=O)CC1 (configuration not stated)	-0.1	-4.1	5.7	7.0*	0.6	14.1
CCCN(CCC)CCNC(=O)c1sc2ncn(CC(=O)N3CCCCC3C)c(=O)c2c1C (configuration not stated)	-0.1	6.3	-4.0	-0.3	x	x
O=C(NCc1ccccn1)C(=O)N1CCCC1	0.1	4.4	18.2	-2.6	x	x
COc1ccccc1-c1nnc(C2CCN(S(=O)(=O)c3ccccc3)CC2)o1	-0.1	0.2	-5.2	5.8*	-0.3	-10.0
NC(=O)CSc1ncnc2c1sc1nc3ccccc3cc12	1.2	-5.5	6.4	0.1	x	x
COc1ccc(NC(=O)COc2cccc(C)c2)c([N+](=O)[O-])c1	-0.1	-33.2	21.4	6.9*	-0.1	11.0
O=C1CCCCc2sccc2N1	-0.1	0.7	-2.4	6.4*	0.9	-4.4
O=C(/C=C/c1c(F)cccc1Cl)NCc1ccncc1	-0.2	-2.1	-3.1	7.2*	-0.8	-16.4
CCCNC(=O)c1ccccc1NC(=O)Nc1cccc(Cl)c1	0.3	-0.6	2.0	0.4	x	x
O=C(CN1CCCCCC1)N/N=C/c1ccccc1F	-0.1	-0.8	17.7	7.2*	-0.8	1.8
Cc1cccc(CN2CCN(Cc3ccc(F)cc3)CC2CCO)n1 (configuration not stated)	0.0	11.1	5.4	2.7	x	x
O=c1nc2s/c(=C/c3cccs3)c(=O)n2nc1Cc1ccc(F)cc1	-1.8	11.9	7.6	5.0*	-0.3	-4.8
O=C(O)CCCCCn1c(SCC(=O)c2ccccc2)nc2ccsc2c1=O	0.1	-0.3	23.3	6.5*	-0.2	8.1
CCC(C)NC(=O)C1=CC(c2cccc(OC)c2)=NS(=O)(=O)N1C (configuration not stated)	-0.1	4.8	-4.3	5.2*	0.1	-7.7
Fc1cccc(CNCCCn2ccnc2)c1	-0.1	-3.4	-4.0	0.6	x	x
c1ccc2oc(NC3=NCN(C4CCCCC4)CN3)nc2c1	0.1	-13.5	-9.4	9.9*	1.4	4.5
CCN1CCN(c2ccc(NC(=O)c3cccnc3Cl)cc2Cl)CC1	0.0	-11.1	0.3	-0.3	x	x
CN1C(=O)[C@H]2CN(C(=O)c3ccccc3)CCN2C(=O)[C@@H]1Cc1ccccc1	-0.1	-10.9	8.9	5.3*	0.4	12.0
C=CCn1c(SCC(=O)O)nc2sc3c(c2c1=O)CCC(C)C3 (configuration not stated)	-0.2	-1.5	2.3	1.8	x	x

Compound activity: PubChem, The Scripps Research Institute Molecular Screening Center
